Measurements as given in the supplement of paper PMC12494721.
Where a name gives a salt, the structure may show the parent alone.

Test system: Klebsiella aerogenes DSM 30053
Assay: fold change of Cadaverine concentration vs plate DMSO controls (fold change (ratio)); higher = more amine produced, active = hit call of the paper (significant change in both replicates, either direction)
Settings: incubation time: 27 h, anaerobic, 37 °C;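 for the amine columns active = adjusted P below 0.05 in both replicates with a change the same way and a mean fold change under 0.8 or over 1.25; inactive = the rest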
Outline: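 Anaerobic mGAM cultures of four gut bacterial strains were grown at 37 °C for 27 h in 80 µL wells, starting at OD 0.1 before 1:1 dilution. Compounds were at 20 µM final (sweeteners 50 µM). Whole cultures were extracted with cold acetonitrile/methanol containing 0.1% formic acid and centrifuged. Amines were quantified by LC–triple-quadrupole MS (dynamic MRM) against external calibration curves and drift-corrected within batch. Each value is the fold change versus plate DMSO controls, averaged over 2 biological replicates.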

Fold change of Cadaverine concentration, inactive:
Cc1ccc(-c2ncc(Cl)cc2-c2ccc(S(C)(=O)=O)cc2)cn1 [Etoricoxib] (20 µM) 1.03, Clc1ccc(CO/N=C(\Cn2ccnc2)c2ccc(Cl)cc2Cl)c(Cl)c1 [Oxiconazole nitrate] (20 µM) 1.07, NCc1ccc(S(N)(=O)=O)cc1 [Mafenide hydrochloride] (20 µM) 0.987, c1ccc(-c2ccc(C(c3ccccc3)n3ccnc3)cc2)cc1 (stereo not given) [Bifonazole] (20 µM) 1, OC[C@H]1O[C@@H](O[C@H]2[C@H](O)[C@@H](O)[C@H](O)O[C@@H]2CO)[C@H](O)[C@@H](O)[C@H]1O [Lactose] (50 µM) 1.02, CC(CNC1CCCCC1)OC(=O)c1ccccc1 (stereo not given) [Hexylcaine hydrochloride] (20 µM) 0.984, CN(C)CCc1c[nH]c2ccc(Cn3cncn3)cc12 [Rizatriptan benzoate] (20 µM) 1.01, CC[N+]1(CC)CCC(=C(c2ccccc2)c2ccccc2)C1C (stereo not given) [Prifinium Bromide] (20 µM) 1.01, COc1ccc(C(=O)c2ccc(C)cc2)c(O)c1 [Mexenone] (20 µM) 0.998, CC(C)NCC(O)COc1ccc(CCOCC2CC2)cc1 (stereo not given) [Betaxolol hydrochloride] (20 µM) 1, COc1cc(N)cn[n+]1-c1ccccc1 [Amezinium metilsulfate] (20 µM) 0.995, C[C@H](NCc1ccc(OCc2cccc(F)c2)cc1)C(N)=O [Safinamide] (20 µM) 0.983, CC#C[C@]1(O)CC[C@H]2[C@@H]3CCC4=CC(=O)CCC4=C3[C@@H](c3ccc(N(C)C)cc3)C[C@@]21C [Mifepristone] (20 µM) 0.998, O=C1CCC(N2C(=O)c3ccccc3C2=O)C(=O)N1 (stereo not given) [Thalidomide] (20 µM) 1, CCCC(=O)Nc1ncnc2c1ncn2[C@@H]1O[C@@H]2COP(=O)(O)O[C@H]2[C@H]1OC(=O)CCC [Bucladesine sodium salt] (20 µM) 1.01, CCOC(=O)C1=C[C@@H](OC(CC)CC)[C@H](NC(C)=O)[C@@H](N)C1 [Oseltamivir phosphate] (20 µM) 1, Brc1c(NC2=NCCN2)ccc2nccnc12 [Brimonidine L-tartrate] (20 µM) 1.06, CC(C)(C)NC[C@H](O)COc1nsnc1N1CCOCC1 [Timolol maleate salt] (20 µM) 1, O=C(CCCN1CCC(O)(c2ccc(Cl)cc2)CC1)c1ccc(F)cc1 [Haloperidol] (20 µM) 0.992, OC[C@@H](O)[C@H](O)[C@@H](O)CO [Xylitol] (50 µM) 1.02, Cc1cnc(C(=O)NCCc2ccc(S(=O)(=O)NC(=O)NC3CCCCC3)cc2)cn1 [Glipizide] (20 µM) 1, Fc1ccc([C@@H]2CCNC[C@H]2COc2ccc3c(c2)OCO3)cc1 [Paroxetine hydrochloride] (20 µM) 0.991, Nc1nnc(-c2cccc(Cl)c2Cl)c(N)n1 [Lamotrigine] (20 µM) 0.989, Oc1c(Cl)cc(Cl)c(Cl)c1Cc1c(O)c(Cl)cc(Cl)c1Cl (20 µM) 1.02, Cc1c(Nc2ncccc2C(=O)O)cccc1C(F)(F)F [Flunixin meglumine] (20 µM) 1, COc1c(O)cc2c(c1O)[C@@H]1O[C@H](CO)[C@@H](O)[C@H](O)[C@H]1OC2=O [Bergenin] (20 µM) 1.03, Nc1c(CC(=O)O)cccc1C(=O)c1ccc(Br)cc1 [Bromfenac] (20 µM) 1.01, CNC[C@H](O)[C@@H](O)[C@H](O)[C@H](O)CO [Meglumine] (20 µM) 1.06, O=C(Nc1ccc([N+](=O)[O-])cc1Cl)c1cc(Cl)ccc1O [Niclosamide] (20 µM) 0.992, CN1CCN2c3ncccc3Cc3ccccc3C2C1 (stereo not given) [Mirtazapine] (20 µM) 1.02
